# According to PubChem BioAssay (Tox21):
# Inconclusive results are not listed. Unmarked numbers belong to inactive results. Calls of active or inactive are those of the source. Calls follow the shape of the full dose curve.
# Molecular target: 5-hydroxytryptamine receptor 2A (Homo sapiens) (UniProt P28223)
# Test: 5-hydroxytryptamine receptor 2A (HTR2A) small molecule agonists, cell-based qHTS assay (AID 1963587); also: nearly all actives have a fitted effect of over 30% in size
# Settings: HTR2A-CHO cells, calcium flux fluorescence, agonist mode; series mostly up to 76.8 µM; activation: at the top concentration
# Excerpt: National Center for Advancing Translational Sciences [NCATS]
# Division of Preclinical Innovation [DPI]
# U.S. Environmental Protection Agency [EPA]
# National Institutes of Environmental Health Sciences [NIEHS]
# National Toxicology Program [NTP]
# U.S. Food and Drug Administration [FDA]
# The HTR2A receptor is a subtype of the 5-HT2 receptor that belongs to the serotonin receptor family and is a G protein-coupled receptor (GPCR). The HTR2A-CHO cell line stably expressing human 5-hydroxytryptamine receptor 2A (HTR2A) can be used for screening agonists of interactions between 5-HT2 and its ligands. The HTR2A-CHO calcium flux assay is a homogeneous fluorescence-based assay for detecting the intracellular calcium level using FDSS kinetic plate reader system.
# HTR2A-CHO cells were dispensed at 2000 cells/3uL/well in 1536-well black-clear bottom plates using a Multidrop Dispenser. After the assay plates were incubated at a 37 C/5% CO2 incubator for 18 h, 3 uL of Dye Loading Buffer was transferred to the assay plate by a Flying Reagent Dispenser. The assay plates were incubated at 37 C for 1h. For agonist mode, 23 nL of compounds dissolved in DMSO, positive controls or DMSO only was transferred to the assay plate by a pin tool. The fluorescence intensity in the plates was measured using FDSS 7000EX kinetic plate reader for 2 min at 1 sec intervals.
# % is scaled to controls: 0 for no effect and ±100 for the full control effect; potency is read from the fitted curve at half-maximal effect.
# 5-hydroxytryptamine receptor 2A (Homo sapiens), sequence (P28223 whole entry, looked up): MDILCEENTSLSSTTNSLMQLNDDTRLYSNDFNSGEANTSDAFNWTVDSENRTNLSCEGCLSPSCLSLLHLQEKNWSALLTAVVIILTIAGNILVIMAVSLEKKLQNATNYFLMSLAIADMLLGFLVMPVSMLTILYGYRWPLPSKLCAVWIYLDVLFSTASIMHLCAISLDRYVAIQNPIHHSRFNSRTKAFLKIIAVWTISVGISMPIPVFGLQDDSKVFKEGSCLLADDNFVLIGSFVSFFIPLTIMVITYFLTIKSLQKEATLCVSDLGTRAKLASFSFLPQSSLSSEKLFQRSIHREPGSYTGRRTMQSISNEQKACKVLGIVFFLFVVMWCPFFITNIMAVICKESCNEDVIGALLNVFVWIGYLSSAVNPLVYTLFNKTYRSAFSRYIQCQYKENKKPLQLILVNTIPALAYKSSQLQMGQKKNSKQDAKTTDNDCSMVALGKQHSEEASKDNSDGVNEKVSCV
Structure (SMILES),activation,Potency
CCN(CC)c1cccc(O)c1,-3.64%,–
CC(=O)OCC(=O)[C@H]1CC[C@H]2[C@@H]3CCC4=CC(=O)CC[C@]4(C)[C@H]3CC[C@]12C,-4.84% [at 35.6 µM],–
COC(=O)CSc1cc(N=c2sc(=O)n3n2CCCC3)c(F)cc1Cl,1.05%,–
NCc1ccccc1,-1.29%,–
CCCCCCOC(=O)NC(=N)c1ccc(NCc2nc3cc(C(=O)N(CCC(=O)OCC)c4ccccn4)ccc3n2C)cc1,-7.14% [at 35.6 µM],–
CCN(CC)c1ccc(C(=C2C=CC(=[N+](CC)CC)C=C2)c2cc(S(=O)(=O)O)ccc2S(=O)(=O)[O-])cc1,-0.422% [at 35.6 µM],–
CC1=Nc2ccccc2C1(C)C,4.71%,–
C[C@H](NC(CCc1ccccc1)C(=O)O)C(=O)N1CCC[C@H]1C(=O)O (stereo not given in full),-4.13% [at 35.6 µM],–
CCN(C)C(=O)Oc1cccc([C@H](C)N(C)C)c1,1.96% [at 35.6 µM],–
CSc1ccc(Oc2ccc(S(N)(=O)=O)cc2CN(C)C)cc1C,4.28%,–
COC(C)(C)OC,-0.566%,–
CC(=O)OCC1=C(C(=O)O)N2C(=O)[C@@H](NC(=O)CSc3ccncc3)[C@H]2SC1,-2.03% [at 35.6 µM],–
CC(C)(C)CC(C)(C)N,-2.39%,–
CC1=C(/C=C/C(C)=C/C=C/C(C)=C\C=O)C(C)(C)CCC1,0.266%,–
C=CCOC(=O)CCC1CCCCC1,-0.755%,–
CC1=CCC(C(C)C)C=C1 (stereo not given),1.71%,–
C=CC(=C)CCC=C(C)C,1.42%,–
CO/N=C(/C(=O)N[C@@H]1C(=O)N2C(C(=O)OCOC(=O)C(C)(C)C)=C(C)CS[C@H]12)c1csc(N)n1,-3.65% [at 35.6 µM],–
CC(C)CCCCCOC(=O)CCCCC(=O)OCCCCCC(C)C,0.018%,–
CC(C)(C)c1ccc(-c2ccc(C(C)(C)C)cc2)cc1,-1.28%,–

Structure (SMILES),activation,Potency
CCCCCCCCCCCCCCC[C@H](O)[C@@H](N)CO,–,7.56 µM (active)
CCOc1ccc(OCC)c(Cl)c1,-0.812%,–
CCCCN(CCCC)c1ccc(C(=O)c2ccccc2C(=O)O)c(O)c1,–,55.5 µM (active)
Nc1ccc(-c2ccc(F)cc2)cc1,-5.16%,–
Cc1ccccc1N=Nc1ccc(N=Nc2c(O)ccc3ccccc23)c(C)c1,0.0722% [at 35.6 µM],–
CCCCOC(=O)CCCCC(=O)OCCCC,0.0879%,–
C/C=C1\C(=O)C[C@H]2[C@@H]3CCC4=CC(=O)CC[C@]4(C)[C@H]3CC[C@]12C,14.7% [at 35.6 µM],–
Cc1cc([N+](=O)[O-])ccc1N,2.65%,–
Nc1ccc(C(=O)Nc2ccccc2N)cc1,-6.81% [at 35.6 µM],–
CC(CN)CC(C)(C)CCN (stereo not given),2.75% [at 199 µM],–
CC(=O)/C=C/C=C1/C2CCC(C2)C1(C)C (stereo not given),-1.16% [at 35.6 µM],–
CCOc1ccc2nc(S(N)(=O)=O)sc2c1,-9.6% [at 35.6 µM],–
CCO/C=C1\N=C(c2ccccc2)OC1=O,15.7%,–
CC(=O)CC(=O)Nc1ccc(S(=O)(=O)O)cc1,0.193%,–
CCCOC(=O)CC,-0.281%,–
CCC(C)C(C)=O (stereo not given),4.49%,–
CCC(C)(CCC(C)C)C(=O)[O-].CCC(C)(CCC(C)C)C(=O)[O-].[Zn+2] (stereo not given),3.45%,–
CCOC(=O)/C=C/c1ccccc1,-7.88%,–
CCCCCCCC/C=C\CCCCCCCC(=O)OCC,-4.71%,–
COc1ccc(-c2cc(=S)ss2)cc1,11.8% [at 35.6 µM],–
